Data reported in PubChem BioAssay AID504850 (National Center for Advancing Translational Sciences (NCATS), 2011).
Screen size: about 2,300 compounds; about 1,200 (52%) were called active. Inconclusive results (about 34%) are left out. Calls come from the whole dose curve; as a rule, active = well fitted inhibition curve with a large enough effect; inconclusive = small, poorly fitted or top-dose-only effect, or effect the other way; inactive = no such curve, though single readings can be large or run the other way. The set was probably picked from earlier hits. This is one part of the list.

Assay: Confirmation screen for delayed death inhibitors of the malarial parasite plastid, 48 hour incubation; note: nearly all actives have a fitted effect of over 65% in size
Conditions: P. falciparum-infected erythrocytes, luciferase growth; series mostly up to 28.7 µM
Text: The goal of this screen is to discover new antimalarial compounds that act by inhibiting the development of the apicoplast in the malarial parasite Plasmodium falciparum. The biochemical processes that make this organelle essential for erythrocytic stage parasites are not well understood. However, antibiotics, such as azithromycin and tetracycline, which target the apicoplast translational machinery, have a potent antimalarial effect. […] We have developed a cell-based assay that measures parasite growth based on the expression of an integrated copy of a firefly luciferase reporter. To detect small molecules that cause this "delayed death phenotype, erythrocytes infected with the luciferase-expressing parasites were incubated with compounds for either one or two generations, corresponding to 48 and 96 hours, respectively. Compounds that inhibit parasite growth in the second generation, but not the first, should be enriched in antimalarials that target the apicoplast. Growth inhibition is detected by a decrease in luciferase activity. MLPCN Grant: R21 NS059500 Assay Provider: David Fidock and Eric Ekland, Columbia University Keywords: NIH Roadmap, MLPCN, MLI, MLSMR, qHTS, NCGC, qHTS, malaria, luciferase, viability
Four microliters of culture medium (RPMI 1640 with 0.5% w/v Albumax (GIBCO), 24 mM sodium bicarbonate and 10 ug/mL gentamycin) were dispensed by a Multi-drop Combi into white solid 1536-well plates (Grenier) and 23 nL compound was added by a pin tool. Four microliters of infected erythrocytes (2% hematocrit, 0.1% parasitemia final concentration) in culture medium were dispensed and the plates incubated for 48 hours at 37 C in 5% CO2. Two microliters of luciferase detection reagent was added and luminescence was detected by a ViewLux (PerkinElmer) reader.
Potency is the fitted concentration of half-maximal effect.

SMILES | Potency
Cc1cc[n+]2cc(-c3cccc([N+](=O)[O-])c3)c(-c3cccc([N+](=O)[O-])c3)cc2c1 | 0.631 µM (active)
CC(=O)c1ccc(NC(=O)C[n+]2cccc(C)c2)cc1 | inactive
CSc1ccc(/C=C/C(=O)c2ccc(NC(=O)C(C)C)cc2)cc1 | 15.8 µM (active)
CN(Cc1cccc(Cl)c1Cl)C(=O)c1ccc(NC(=O)CC#N)cc1 | 3.98 µM (active)
COc1cccc(NC(C)C(=O)Nc2cc([N+](=O)[O-])ccc2Cl)c1 (configuration not stated) | 3.16 µM (active)
CCOc1ccc(CCNC(=O)COC(=O)c2ccc(C)s2)cc1OCC | 10 µM (active)
Fc1ccc(CNc2ccc(N3CCN(Cc4ccccc4)CC3)cc2)cc1 | 12.6 µM (active)
CN1CCN(C(=O)c2cc(COc3c(F)cccc3F)on2)CC1c1ccccc1 (configuration not stated) | inactive
CCC(=O)c1ccc(OCC(O)CNC(C)c2ccccc2)cc1 (configuration not stated) | 11.2 µM (active)
COc1ccc(S(=O)(=O)N/N=C(/C)c2ccco2)cc1 | inactive
Cc1nn(C(C)C(=O)Nc2ccccc2Cl)c(=O)c2nn(-c3ccccc3)c(C)c12 (configuration not stated) | 14.1 µM (active)
COc1ccc(CN2CCN(Cc3cc4ccccc4o3)CC2CCO)cc1C (configuration not stated) | 14.1 µM (active)
COc1ccc2c(CC(=O)OCC(=O)Nc3cccc(S(N)(=O)=O)c3)coc2c1 | inactive
CCOC(=O)c1cnc2c(C)c(Cl)ccc2c1NCCCN1CCOCC1 | 14.1 µM (active)
CCOC(=O)c1c(NC(=O)CSc2ccccc2C(=O)O)sc(C)c1C | inactive
O=C(c1ccc(Br)o1)N1CCN(c2ccc3nnc(-c4ccccc4)n3n2)CC1 | 12.6 µM (active)
c1ccc(Cn2nnc3c(N4CCCCCC4)ncnc32)cc1 | 14.1 µM (active)
O=C(/C=C/Sc1ncn[nH]1)c1ccc(Cl)cc1 | 12.6 µM (active)
Cc1ccc(NC(=O)c2cc(S(=O)(=O)N3CCc4ccccc43)cn2C)cc1 | 11.2 µM (active)
CCOC(=O)c1c(NC(=O)CSc2c[nH]c3ccccc23)sc2c1CCCC2 | 14.1 µM (active)
COC(=O)C(=Cc1ccccc1[N+](=O)[O-])C(=O)OC | 4.47 µM (active)
CC1(C)COC(/C=C/c2cccc([N+](=O)[O-])c2)=N1 | 14.1 µM (active)
CCOC(=O)c1c(-c2cccc(C)c2)csc1NC(=O)c1c(-c2ccccc2)noc1C | 11.2 µM (active)

SMILES | Potency
COc1cccc(NC(=O)C2CCN(S(=O)(=O)c3ccc4[nH]c(=O)oc4c3)CC2)c1 | inactive
Cc1nn(C(C)C(=O)NCCCc2ccccc2)c(=O)c2nn(-c3ccccc3)c(C)c12 (configuration not stated) | 12.6 µM (active)
COc1ccc(C)c2sc(NC(=O)CCS(=O)(=O)c3ccccc3)nc12 | inactive
Cn1c(=O)c([N+](=O)[O-])c(-n2ccnc2)c2ccccc21 | 12.6 µM (active)
CCOc1cc(/C=C/C(=O)Nc2ccc(C(=O)NCCN(CC)CC)cc2)ccc1OCC(C)C | 1.78 µM (active)
Cc1c(Cl)ccc2c(C(=O)O)cc(-c3ccccc3)nc12 | inactive
COc1ccc(OC)c(CNC(=O)c2ccc(C)c(NC(=O)C3=C(C)OCCS3)c2)c1 | 12.6 µM (active)
O=C1c2cc(F)ccc2-n2c1nc1ccccc1c2=O | 0.178 µM (active)
O=C(CCCN1C(=O)/C(=C/c2cccs2)SC1=S)Nc1ccc(O)cc1 | 11.2 µM (active)
COC(=O)C1=CN(Cc2ccc(F)cc2)C=C(C(=O)OC)C1c1ccc(O)c(OC)c1 | 11.2 µM (active)
Cc1nn(C)c(C)c1C(C)NC(=O)c1ccc(OC2CCN(Cc3ccccn3)CC2)cc1 (configuration not stated) | inactive
Cc1cc2[nH]c(=O)c(=O)[nH]c2cc1S(=O)(=O)NC1CCCCC1C (configuration not stated) | inactive
CC(C)CCSc1nc(N)c(C#N)cc1C#N | 6.31 µM (active)
Cc1cc(=O)nc2c3ccccc3n(CC(=O)NCCC3=CCCCC3)n12 | 12.6 µM (active)
CC(C)C[C@H](NC(=O)c1nc[nH]c1C(=O)N1CCN(C(=O)OC(C)(C)C)CC1)C(=O)OC(C)(C)C | 11.2 µM (active)
COc1ccc2c(c1)c(C(=O)N/N=C/c1ccc(OC)c(OC)c1)c(C)n2C | 10 µM (active)
O=C(CCC1N=C2c3ccccc3N=C(SCC(=O)NCc3ccco3)N2C1=O)NCc1ccco1 (configuration not stated) | inactive
O=C(CCN1C(=O)/C(=C/c2ccccc2Cl)SC1=S)N1CCOCC1 | 15.8 µM (active)
COc1ccccc1CNC(=O)CCCn1nc(C)c2c(C)n(-c3ccccc3)nc2c1=O | 12.6 µM (active)
CCn1c(SCC(=O)Nc2ccc(C)cc2)nc2sc3c(c2c1=O)CCN(C)C3 | 1.41 µM (active)
Cc1ccc(N2C(=O)N3[C@H](c4ccc(F)cc4)[C@@H]4C(=O)N(C5CCCCC5)C(=O)[C@@H]4[C@]3(Cc3ccccc3)C2=O)cc1 | 5.62 µM (active)
C[C@@H](CN1C2=NC[C@H](Cc3ccc(O)cc3)N2C[C@H]1Cc1ccc(O)cc1)NC(=O)CCC1CCCCC1 | 8.91 µM (active)
CC(NC(=O)c1cc2sccc2n1C)c1ccc2c(c1)OCCO2 (configuration not stated) | inactive

SMILES | Potency
O=S(=O)(c1cccs1)N1CCC(CO)(Cc2cccc(F)c2)CC1 | inactive
COc1ccc(Nc2cc(Cl)ccc2C(=O)O)cn1 | inactive
O=C(c1cc(COc2cccc(C(F)(F)F)c2)on1)N1CCC(Oc2cccnc2)CC1 | 12.6 µM (active)
COc1cc2cc[n+](Cc3ccc([N+](=O)[O-])cc3)cc2cc1OC | 5.01 µM (active)
O=C(/C=C/c1ccccc1)/C=C/c1ccccc1 | 11.2 µM (active)
CC1(C)CCSC(/C=C/c2ccccc2)=N1 | 7.94 µM (active)
COc1ccc(S(=O)(=O)N2CCc3ccccc32)cc1C(=O)Nc1cccnc1 | 12.6 µM (active)
c1ccc(SCc2cn(C[C@H]3CC[C@@H]([C@@H]4CC[C@H](Cn5cc(CSc6ccccc6)nn5)O4)O3)nn2)cc1 | 14.1 µM (active)
O=S(=O)(CC(CN1CCCCC1)N1CCCCC1)c1ccccc1 (configuration not stated) | 11.2 µM (active)
Cc1ccc(-c2nnc(N3CCOCC3)c3ccccc23)cc1S(=O)(=O)NCC1CCCO1 (configuration not stated) | 7.08 µM (active)
O=C(CSc1nc2ccccc2n1-c1ccccc1)Nc1ncc(Cl)cc1Cl | 11.2 µM (active)
COc1cccc(NC(=O)CSc2ccc3nnc(CCNC(=O)c4ccccc4)n3n2)c1 | 15.8 µM (active)
CC(C)N=C(NS(=O)(=O)c1ccccc1)C(Cl)(Cl)Cl | 5.01 µM (active)
O=[N+]([O-])c1ccc(C[n+]2cccc3c4ccccc4ccc32)cc1 | 0.398 µM (active)
CN(CCC#N)C(=O)COC(=O)c1ccc2[nH]c3c(c2c1)CCCC3 | inactive
Cc1cccc(N(C)C(=O)CN(C)S(=O)(=O)c2ccc3c(c2)c(=O)n(C)c(=O)n3C)c1 | 12.6 µM (active)
Cc1cc(C(=O)OC(C)C(=O)Nc2nc(-c3ccccc3)cs2)c(C)o1 (configuration not stated) | inactive
CC1CCN(C(=O)Cn2c(=O)oc3cc(S(=O)(=O)N4CCCCC4)ccc32)CC1 | 15.8 µM (active)
Cc1ccc(C)c(C(=O)CN2C3=NCCCN3c3ccccc32)c1 | 12.6 µM (active)
CC(C)c1ccc(/C=C/C(=O)NC(=S)NN2CCOCC2)cc1 | inactive
CC(=O)Nc1nc2ccccc2n1Cc1ccc(C)cc1 | 6.31 µM (active)
CCC/C(C#CCCN1C(=O)c2ccccc2C1=O)=C1/c2ccccc2C(=O)N1c1ccccc1 | 7.94 µM (active)
COCCNC(=O)CCCCCN1C(=O)CCC1=O | inactive

SMILES | Potency
COc1ccc(OC)c(NC(=O)c2ccccc2N(C)S(=O)(=O)c2ccc(C)cc2)c1 | 14.1 µM (active)
CC(C)C[C@H](NC(=O)c1[nH]cnc1C(=O)N[C@@H](C)C(=O)OC(C)(C)C)C(=O)OC(C)(C)C | 7.08 µM (active)
COc1cc(Cn2nnc3ccccc32)ccc1O | 12.6 µM (active)
CCCN(CCC)S(=O)(=O)c1ccc(C(=O)NCc2ccco2)cc1 | 12.6 µM (active)
C=CCNC(=O)c1onc(CSc2cc(C)ccc2C)c1C(=O)O | inactive
CC(c1ccco1)N(C(=O)c1cc(Cl)cc(Cl)c1)c1ccccn1 (configuration not stated) | 11.2 µM (active)
CC(C)NC(=O)c1onc(CSc2cccc3ccccc23)c1C(=O)O | inactive
COc1ccc(C)cc1NC(=O)CSCc1ccccc1C | 12.6 µM (active)
CN1c2ccccc2-c2nc3ccccc3n2C1c1cccs1 (configuration not stated) | 7.08 µM (active)
O=C(CCN1CCN(c2ccc(F)cc2)CC1)Nc1ccccc1F | inactive
O=C(NC1C=CS(=O)(=O)C1)c1sc2ccccc2c1Cl (configuration not stated) | 6.31 µM (active)
O=C(Cc1cn2ccsc2n1)Nc1nc2c(s1)CCCC2 | inactive
CC(C)N1CCC2(CC1)N=C(c1ccc3c(c1)OCO3)CC(c1cc(Cl)ccc1O)N2 (configuration not stated) | 2.82 µM (active)
Cn1nnnc1Sc1ncnc2scc(-c3cccc(F)c3)c12 | 12.6 µM (active)
N#Cc1cc(C(=O)c2cc(Cl)ccc2O)cn(-c2ccccc2)c1=O | 14.1 µM (active)
CCOC(=O)C1CCN(C(=O)CCc2nnc3ccc(NCc4ccco4)nn23)CC1 | 10 µM (active)
Cc1noc(/C=C/c2nn(C)cc2Cl)c1[N+](=O)[O-] | 12.6 µM (active)
Cn1cc([N+](=O)[O-])c(C(=O)Nc2ccc(C3CCCCC3)cc2)n1 | inactive
O=C(NC1CCCCC1)c1ccc(CS(=O)Cc2ccccc2Cl)o1 (configuration not stated) | 12.6 µM (active)
O=c1cc(CSc2ccc(Cl)cc2)nc(-c2ccccn2)[nH]1 | 5.01 µM (active)
CCOc1ccc(C2c3[nH]c4ccccc4c3CCN2Cc2cccn2-c2ncccn2)cc1 (configuration not stated) | 12.6 µM (active)
CC(C)NC(=O)c1onc(CSc2ccc(C(C)C)cc2)c1C(=O)O | inactive
c1ccc2c(c1)Nc1cc3ccccc3cc1S2 | 5.01 µM (active)
